# Laboratory results published in PubChem BioAssay.
# Several values for one entry are separate records, joined by “and”; a condition that tells them apart may be missing. Equal values may be shown once. More than one record can exist for a structure, and the calls need not agree. Activity calls are given as the source filed them.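 Rule for the calls, unless noted: active = thallium flux through the channel raised or lowered by more than 3 SD from vehicle-only wells, actives on both sides; inactive = the rest.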
# Experiments:
# [1] = tested on: Hepatitis C virus NS3 helicase; test: blockers of NS3h binding to DNA – biochemical, fluorescence polarization, NIH Clinical Collection, primary screen (AID 743270; call rule not given here); details: NS3 helicase binding to Cy5-dT15 DNA, stronger effect = higher value, concentration not given here
# [2] = target: Single-stranded DNA-binding protein (Escherichia coli (strain K12)) (UniProt P0AGE0); test: SSB-ssDNA binding inhibitors – biochemical, fluorescence polarization, NIH Clinical Collection, counter-screen for HCV NS3 helicase inhibitor project (AID 743271; in the data active = inhibition above about 28%); details: E. coli SSB-DNA binding, stronger effect = higher value, concentration not given here
# [3] = compounds distorting NS3 helicase fluorescence signal – biochemical, NIH Clinical Collection, artefact control for HCV NS3 helicase inhibitor project (AID 743272; call rule not given here;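 note: HCV NS3 helicase with a Cy5 labelled single stranded DNA probe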); details: fluorescence interference counterscreen, HCV NS3 helicase assay; stronger effect = lower value
# [4] = Wnt pathway potentiators raising nuclear beta-catenin – imaging, WNT3A-conditioned medium, mouse C2C12, NPC library, primary screen (AID 1117326; in the data active = nuclear beta-catenin stimulation mostly above about 4.2%, no sharp cut-off; inactive = mostly below about 10%); details: stronger effect = higher value
# [5] = stimulators of insulin release from INS-1E, primary screen, cell-based, 5 mM glucose, NPC library (AID 1117329;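 active = compound raises insulin release from rat beta cells at 5 mM glucose, no numeric limit stated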); details: rat INS-1E insulin secretion, at 10 µM, stronger effect = higher value
# [6] = growth inhibition of GSK3B-pretreated HCT116 cells – cell-based, CellTiter-Glo, 0.2 to 20 µM (AID 1117336;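 active = compounds lowering colon cancer cell viability after pretreatment blocking the GSK3B kinase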); details: HCT116 viability after GSK3B inhibitor, at 20 µM, stronger effect = higher value
# [7] = inhibition of endothelial tube formation, primary screen, imaging, VEGF stimulated, CD31 staining, tube area, NPC library (AID 1117340;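 active = compound that reduces growth-factor-driven endothelial tube area in a mixed cell culture, no cutoff stated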); details: VEGF-stimulated ADSC/ECFC co-culture, at 10 µM, stronger effect = higher value
# [8] = GLP1 release stimulators, primary, NCI-H716, NPC library (AID 1117341;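 active = compound raises GLP1 secretion from the human gut endocrine cells, with no numeric limit stated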); details: NCI-H716 cells, at 10 µM, stronger effect = higher value
# [9] = HCT116 colon cancer cell growth inhibition, primary screen, CellTiter-Glo luminescence, NPC library (AID 1117342;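 active = compounds that lower survival of HCT116 colon cancer cells in the luminescence readout, no numeric limit stated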); details: at 20 µM (top of the series)
# [10] = reduced SW480 viability measured with CellTiter-Glo, NPC library, primary (AID 1117343;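 active = compounds that lower viability of the colon cancer cells in the luminescence readout, with no numeric limit stated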); details: CellTiter-Glo luminescence; at 20 µM (top of the series)
# [11] = NPC library primary testing for decreased DLD-1 cell viability via CellTiter-Glo (AID 1117346;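 active = compounds that lower survival of DLD-1 colon cancer cells in the luminescence readout, no cutoff given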); details: DLD-1 viability, CellTiter-Glo luminescence; at 20 µM (top of the series)
# [12] = target: 6-phosphogluconate dehydrogenase, decarboxylating (Homo sapiens) (UniProt P52209); test: inhibition of human phosphogluconate dehydrogenase – biochemical, recombinant enzyme, NADPH absorbance, primary screen (AID 1159550;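 active = at least 20% inhibition of 6-phosphogluconate dehydrogenase activity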); details: recombinant 6PGD, NADPH absorbance 341 nm; at 10 µM; stronger effect = higher value
# Chain of 6-phosphogluconate dehydrogenase, decarboxylating (Homo sapiens) (P52209 whole entry, looked up): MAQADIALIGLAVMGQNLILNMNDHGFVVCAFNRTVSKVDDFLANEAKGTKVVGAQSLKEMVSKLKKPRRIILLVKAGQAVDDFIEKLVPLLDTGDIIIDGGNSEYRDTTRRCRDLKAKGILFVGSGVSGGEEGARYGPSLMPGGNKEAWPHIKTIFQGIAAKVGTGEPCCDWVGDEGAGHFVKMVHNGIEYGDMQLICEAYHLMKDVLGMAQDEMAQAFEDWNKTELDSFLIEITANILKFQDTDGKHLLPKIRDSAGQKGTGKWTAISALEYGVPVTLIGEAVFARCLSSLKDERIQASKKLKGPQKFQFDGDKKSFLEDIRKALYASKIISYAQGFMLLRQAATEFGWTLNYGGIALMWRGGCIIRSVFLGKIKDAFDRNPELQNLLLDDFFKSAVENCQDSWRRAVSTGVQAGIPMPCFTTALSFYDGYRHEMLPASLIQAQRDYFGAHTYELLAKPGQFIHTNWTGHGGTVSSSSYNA
# [13] = EMT-state selective cytotoxicity in co-culture – imaging, PC-3E GFP, TEM4-18 mCherry, primary screen (AID 1345086;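 active = compounds killing one labelled cell type while sparing the other, by normalised counts and ratio limits, not self-fluorescent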;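 for all read-outs here: cells exposed to compound for 72 h before imaging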;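 for red/green cell ratio (normalised): normalised mesenchymal count divided by normalised epithelial count so high means epithelial killing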); details: PC-3E GFP / TEM4-18 mCherry co-culture, imaging cell counts, at 1 µM; for red/green cell ratio (normalised): actives lie on both sides, counts scaled to control wells, 1 = unselective
# [14] = MELAS cybrid and Rieske KO viability enhancers – cell-based, MELAS cybrids, Rieske KO mouse fibroblasts, CellTiter-Glo, primary screen (AID 1508586;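 active = mean z-score across replicates of 1.96 or higher in either the MELAS or the Rieske mutant cell line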;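 note: z relative to plate mean and SD of compound and empty wells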); details: low glucose
# [15] = target: NAD(+) hydrolase SARM1 (Homo sapiens) (UniProt Q6SZW1); test: blocking NAD cleavage by SARM1 SAM-TIR – cell lysate, NAD-Glo luminescence (AID 1508614;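 active = compound whose remaining NAD level is above about 45 nM, limit read from the data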;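 note: higher remaining NAD means stronger inhibition of SARM1 NADase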); details: SAM-TIR HEK293T lysate NADase, at 1 µM, stronger effect = higher value
# Chain of NAD(+) hydrolase SARM1 (Homo sapiens) (Q6SZW1 whole entry, looked up, the tested form may be a part): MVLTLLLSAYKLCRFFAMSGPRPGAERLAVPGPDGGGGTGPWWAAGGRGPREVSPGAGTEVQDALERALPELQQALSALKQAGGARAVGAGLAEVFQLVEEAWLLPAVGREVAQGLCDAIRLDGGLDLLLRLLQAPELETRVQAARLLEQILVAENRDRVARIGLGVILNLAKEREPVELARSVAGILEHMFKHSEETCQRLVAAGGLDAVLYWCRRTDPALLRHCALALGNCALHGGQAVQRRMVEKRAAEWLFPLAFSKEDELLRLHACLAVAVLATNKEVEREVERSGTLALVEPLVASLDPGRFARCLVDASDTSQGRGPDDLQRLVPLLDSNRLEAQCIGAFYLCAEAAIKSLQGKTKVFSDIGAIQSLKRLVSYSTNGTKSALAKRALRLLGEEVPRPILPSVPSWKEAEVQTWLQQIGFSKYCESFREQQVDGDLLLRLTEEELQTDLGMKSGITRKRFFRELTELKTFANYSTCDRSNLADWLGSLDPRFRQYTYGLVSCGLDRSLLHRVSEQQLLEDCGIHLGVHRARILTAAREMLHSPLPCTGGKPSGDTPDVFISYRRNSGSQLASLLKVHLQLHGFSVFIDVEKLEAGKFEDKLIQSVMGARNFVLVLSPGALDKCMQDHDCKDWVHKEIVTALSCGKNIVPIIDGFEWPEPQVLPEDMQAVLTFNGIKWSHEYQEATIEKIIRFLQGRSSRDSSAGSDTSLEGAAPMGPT
# [16] = target: Mitogen-activated protein kinase 7 (Homo sapiens) (UniProt Q13164); test: Gal4-ERK5 driven luciferase induction – cell-based, HTS, primary screen (AID 1508626;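 active = luciferase signal above three times the same-plate solvent-only control wells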;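 note: luciferase driven by Gal4-ERK5 fusion binding five Gal4 sites before minimal TATA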); details: HeLa Gal4-ERK5 transactivation, 18 h, at 5 µM, stronger effect = higher value
# Chain of Mitogen-activated protein kinase 7 (Homo sapiens) (Q13164 whole entry, looked up, the tested form may be a part): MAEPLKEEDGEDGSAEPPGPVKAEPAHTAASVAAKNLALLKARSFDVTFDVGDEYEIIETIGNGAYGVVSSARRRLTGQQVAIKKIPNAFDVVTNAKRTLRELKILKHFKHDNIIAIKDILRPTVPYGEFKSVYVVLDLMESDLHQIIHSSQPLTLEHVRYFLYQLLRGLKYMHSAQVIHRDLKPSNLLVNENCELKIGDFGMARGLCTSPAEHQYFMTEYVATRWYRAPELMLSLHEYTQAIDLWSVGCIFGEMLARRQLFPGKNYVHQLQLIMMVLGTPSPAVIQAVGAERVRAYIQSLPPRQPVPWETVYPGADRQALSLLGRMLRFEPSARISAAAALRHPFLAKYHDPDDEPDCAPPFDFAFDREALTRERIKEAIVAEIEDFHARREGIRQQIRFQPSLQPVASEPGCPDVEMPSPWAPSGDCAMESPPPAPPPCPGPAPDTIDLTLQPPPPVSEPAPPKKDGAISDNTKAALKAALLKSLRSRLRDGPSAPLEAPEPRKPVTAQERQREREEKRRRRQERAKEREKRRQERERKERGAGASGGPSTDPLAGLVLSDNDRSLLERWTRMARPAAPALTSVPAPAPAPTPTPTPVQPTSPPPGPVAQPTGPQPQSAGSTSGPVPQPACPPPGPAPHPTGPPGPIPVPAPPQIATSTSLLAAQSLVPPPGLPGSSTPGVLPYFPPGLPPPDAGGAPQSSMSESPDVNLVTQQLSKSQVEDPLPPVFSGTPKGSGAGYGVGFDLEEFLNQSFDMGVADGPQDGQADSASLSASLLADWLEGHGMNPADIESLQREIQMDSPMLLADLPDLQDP
# F380Y = test: BK channel mutant inhibitors and activators – cell-based, U2OS BacMam, thallium flux, beta subunits, selectivity assay, profiling panel (AID 1259406); details: U2OS BacMam BK variants, at 30 µM;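 note: initial slope of Thallos dye fluorescence rise after thallium is added; log ratio against the mean of 0.3% DMSO vehicle wells on the same plate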
# F380Y/beta2Delta = test: as above; details: U2OS BacMam BK variants, at 30 µM
# [17] = target: Calcium-activated potassium channel subunit alpha-1 (Homo sapiens) + Leucine-rich repeat-containing protein 26 (Homo sapiens) (UniProt Q12791+Q2I0M4); test: as above; details: U2OS BacMam BK variants, F380Y/Slo1WT/gamma1, at 30 µM
# Chain of Calcium-activated potassium channel subunit alpha-1 (Homo sapiens) + Leucine-rich repeat-containing protein 26 (Homo sapiens) (Q2I0M4 whole entry, looked up, one chain of several): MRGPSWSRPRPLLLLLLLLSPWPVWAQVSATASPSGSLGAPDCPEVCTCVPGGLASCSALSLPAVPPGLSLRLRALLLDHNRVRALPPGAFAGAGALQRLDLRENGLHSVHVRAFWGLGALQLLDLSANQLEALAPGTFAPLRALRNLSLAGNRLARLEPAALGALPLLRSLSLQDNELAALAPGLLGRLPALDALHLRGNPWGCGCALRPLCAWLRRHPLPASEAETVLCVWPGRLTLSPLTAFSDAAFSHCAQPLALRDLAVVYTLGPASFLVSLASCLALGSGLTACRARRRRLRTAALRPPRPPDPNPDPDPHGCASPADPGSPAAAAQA
# [18] = measured here: epithelial PC-3E GFP cell survival
# [19] = measured here: mesenchymal TEM4-18 mCherry cell survival
# [20] = MELAS cybrid survival, CellTiter-Glo 48 h, stronger effect = higher value
# [21] = Rieske KO mouse fibroblast survival, CellTiter-Glo 72 h
smiles,measurement,setting,value
OC(CCN1CCCCC1)(c1ccccc1)C1CCCCC1 (configuration not stated),inhibition,[1],-5.91% (inactive)
same,inhibition,[2],-2.76% (inactive)
same,fluorescence ratio,[3],0.95 (inactive)
same,nuclear beta-catenin stimulation,[4]; at 10 µM,-1.1% (inactive)
same,nuclear beta-catenin stimulation,"[4]; stimulation, at 2 µM",7.5%
same,insulin secretion stimulation,[5],12.4% (inactive)
same,viability decrease,[6],-59.3% (inactive)
same,tube area decrease,[7],5% (inactive)
same,GLP1 secretion stimulation,[8],3.3% (inactive)
same,inhibition of viability,[9],34.2% (inactive)
same,viability decrease (inhibition),[10],67.1% (active)
same,viability decrease (inhibition),[11],18.6% (inactive)
same,inhibition,[12],5.23% (inactive)
same,red/green cell ratio (normalised),[13],1.08 (inactive)
same,normalised cell number,[13]; [18],0.92
same,normalised cell number,[13]; [19],1
same,z-score,[14]; [20],0.423 (inactive)
same,z-score,[14]; [21],0.169
same,remaining NAD,[15],10 nM (inactive)
same,luciferase signal,[16],56 AU (inactive)
same,log fold change Tl+ flux,F380Y,0.0654 (inactive)
same,log fold change Tl+ flux,F380Y/beta2Delta,-0.0109 (inactive)
same,log fold change Tl+ flux,[17],-0.0285 (inactive)
CC[N+](C)(C)c1cccc(O)c1,inhibition,[1],-1.36% (inactive)
same,inhibition,[2],0.29% (inactive)
same,fluorescence ratio,[3],0.96 (inactive)
same,nuclear beta-catenin stimulation,[4]; at 10 µM,-1.7% (inactive)
same,nuclear beta-catenin stimulation,"[4]; stimulation, at 2 µM",0.9%
same,insulin secretion stimulation,[5],0% (inactive)
same,viability decrease,[6],-29% (inactive)
same,tube area decrease,[7],-7.4% (inactive)
same,GLP1 secretion stimulation,[8],0.7% (inactive)
same,inhibition of viability,[9],-0.1% (inactive)
same,viability decrease (inhibition),[10],-11.1% (inactive)
same,viability decrease (inhibition),[11],-13.2% (inactive)
same,inhibition,[12],-4.48% (inactive)
same,red/green cell ratio (normalised),[13],1.2 (inactive)
same,normalised cell number,[13]; [18],0.65
same,normalised cell number,[13]; [19],0.78
same,z-score,[14]; [20],-0.344 (inactive)
same,z-score,[14]; [21],0.198
same,remaining NAD,[15],10 nM (inactive)
same,luciferase signal,[16],68 AU (inactive)
same,log fold change Tl+ flux,F380Y,0.0242 (inactive)
same,log fold change Tl+ flux,F380Y/beta2Delta,0.0329 (inactive)
same,log fold change Tl+ flux,[17],-0.0327 (inactive)
CN(C)CCCN1c2ccccc2Sc2ccc(Cl)cc21,inhibition,[1],-4.09% (inactive)
same,inhibition,[2],-1.24% (inactive)
same,fluorescence ratio,[3],0.91 (inactive)
same,nuclear beta-catenin stimulation,[4]; at 10 µM,5.5% (inactive)
same,nuclear beta-catenin stimulation,"[4]; stimulation, at 2 µM",0.9%
same,insulin secretion stimulation,[5],8.9% (inactive)
same,viability decrease,[6],82% (active)
same,tube area decrease,[7],68.7% (active)
same,GLP1 secretion stimulation,[8],15.5% (inactive)
same,inhibition of viability,[9],96.1% (active)
same,viability decrease (inhibition),[10],128% (active)
same,viability decrease (inhibition),[11],93.1% (active)
same,inhibition,[12],10.5% (inactive)
same,red/green cell ratio (normalised),[13],1.34 (inactive)
same,normalised cell number,[13]; [18],0.97
same,normalised cell number,[13]; [19],1.3
same,z-score,[14]; [20],2.27 (active) and 0.163 (inactive) and 0.651 (inactive)
same,z-score,[14]; [21],-0.778 and 0.446 and 0.902
same,remaining NAD,[15],10 nM (inactive)
same,luciferase signal,[16],68 AU (inactive)
same,log fold change Tl+ flux,F380Y,0.156 (active)
same,log fold change Tl+ flux,F380Y/beta2Delta,0.221 (active)
same,log fold change Tl+ flux,[17],0.0114 (inactive)
O=C1NC(=O)C(c2ccccc2)(c2ccccc2)N1,inhibition,[1],-2.27% (inactive)
same,inhibition,[2],-2% (inactive)
same,fluorescence ratio,[3],1 (inactive)
same,nuclear beta-catenin stimulation,[4]; at 10 µM,0.1% (inactive)
same,nuclear beta-catenin stimulation,"[4]; stimulation, at 2 µM",0.8%
same,insulin secretion stimulation,[5],-0.3% (inactive)
same,viability decrease,[6],7% (inactive)
same,tube area decrease,[7],-8.6% (inactive)
same,GLP1 secretion stimulation,[8],3.3% (inactive)
same,inhibition of viability,[9],0.15% (inactive)
same,viability decrease (inhibition),[10],45.8% (inactive)
same,viability decrease (inhibition),[11],-0.3% (inactive)
same,inhibition,[12],6.59% (inactive)
same,red/green cell ratio (normalised),[13],0.93 (inactive)
same,normalised cell number,[13]; [18],1.07
same,normalised cell number,[13]; [19],0.99
same,z-score,[14]; [20],2.18 (active) and -0.393 (inactive)
same,z-score,[14]; [21],-1.75 and 0.128
same,remaining NAD,[15],10 nM (inactive)
same,luciferase signal,[16],68 AU (inactive)
same,log fold change Tl+ flux,F380Y,0.0665 (inactive)
same,log fold change Tl+ flux,F380Y/beta2Delta,-0.01 (inactive)
same,log fold change Tl+ flux,[17],-0.0118 (inactive)
